Assay outcomes: PubChem BioAssay, National Center for Advancing Translational Sciences (NCATS)
FLuc counter: qHTS profiling assay for firefly luciferase inhibitor/activator using purifed enzyme and Km concentrations of substrates (counterscreen for miR-21 project); Luciferin 4-monooxygenase (Photinus pyralis), P08659; purified FLuc, Km substrates, luminescence inhibition; Potency, µM (highest dose often 57.5 µM), for the others: top-dose activity change, negative = inhibition, actives largely listed as inhibitors; 360,000 tested, 6.9% active; AID 588342, 2011;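 further: plate controls were vehicle for no effect and reference inhibitor for full effect; nearly all actives have a fitted effect of over 55% in size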
Target sequence (P08659 whole entry, looked up): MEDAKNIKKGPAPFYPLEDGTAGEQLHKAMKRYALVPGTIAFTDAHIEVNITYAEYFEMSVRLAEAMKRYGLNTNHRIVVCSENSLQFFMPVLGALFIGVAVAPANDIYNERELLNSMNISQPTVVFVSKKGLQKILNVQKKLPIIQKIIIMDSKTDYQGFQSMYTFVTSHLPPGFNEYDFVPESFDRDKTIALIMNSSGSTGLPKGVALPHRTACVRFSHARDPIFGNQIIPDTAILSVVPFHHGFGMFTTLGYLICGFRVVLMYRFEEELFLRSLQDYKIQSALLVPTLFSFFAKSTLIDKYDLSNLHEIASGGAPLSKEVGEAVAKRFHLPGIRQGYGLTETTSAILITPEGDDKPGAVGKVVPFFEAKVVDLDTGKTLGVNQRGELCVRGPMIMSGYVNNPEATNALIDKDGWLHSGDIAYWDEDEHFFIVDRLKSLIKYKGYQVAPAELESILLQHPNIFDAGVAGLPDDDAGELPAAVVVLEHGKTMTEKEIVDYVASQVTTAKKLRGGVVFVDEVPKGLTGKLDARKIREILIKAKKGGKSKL
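Purified P. pyralis luciferase, 10 nM final, with Km-level 10 uM D-luciferin and 10 uM ATP in 50 mM Tris acetate pH 7.5, 10 mM Mg acetate, 0.01% Tween-20, 0.05% BSA; 6-point qHTS titration about 60 µM downward; luminescence read.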
NPC1 prom act: qHTS Assay for NPC1 Promoter Activators; AID 485313, 2010; Potency, µM (top dose mostly 9.22 µM), inactives show top-dose activation, usual class: activators; 320,000 tested, 2.4% active; Huh7 NPC1 promoter luciferase reporter, 24 h; further: % of control where 0% means no effect; nearly all actives have a fitted effect of over 60% in size
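Stable NPC1-promoter luciferase Huh7 line; cpd (DMSO) 24 h, 37 °C, 5% CO2; Amplite luciferase reagent 10 min RT; luminescence readout. qHTS format.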
ELG1 DNA repair: qHTS screen for small molecules that inhibit ELG1-dependent DNA repair in human embryonic kidney (HEK293T) cells expressing luciferase-tagged ELG1; HEK293T ELG1-luciferase reporter, luminescence, 16 h; DNA damage induced by 5-fluorouridine; Potency, µM (highest dose often 46.1 µM), inactives show at the top dose activity change, negative = inhibition, actives largely listed as inhibitors; 330,000 tested, 2.3% active; AID 504467, 2011; further: on the % scale 0 is the no-effect control and ±100 the full control effect; nearly all actives have a fitted effect of over 55% in size
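Reporter activity after DNA damage by 5-fluorouridine is monitored. Compound-treated cells incubate 16 hr at 37 °C, then ONE-Glo is added for 30 min before luminescence reading.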
Rab9 promoter act: qHTS Assay for Rab9 Promoter Activators. 320,000 tested, 2.8% active. Potency, µM (series often up to 9.22 µM), for the others: top-dose activation, negative = inhibition, usual class: activators. Huh7 Rab9 promoter-luciferase reporter, luminescence, 24 h; further: % of control where 0% means no effect; nearly all actives have a fitted effect of over 60% in size
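Stable Rab9-luc Huh7, 1500 cells/well, 2 h settle; cmpd in DMSO, 24 h, 37 °C/5% CO2; luciferase reagent 10 min RT; luminescence.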
SMN2 splice enh: qHTS Assay for Enhancers of SMN2 Splice Variant Expression | HEK293 SMN2-luciferase splicing reporter, luminescence, 30-36 h | Potency, µM (titrated, usually from 46.1 µM), for the others: top-dose activity change, positive = activation, actives largely listed as activators | 210,000 tested, 2.8% active | AID 1458, 2008; further: % of control where 0% means no effect; nearly all actives have a fitted effect of over 55% in size
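HEK293 cells carry an SMN2 minigene-luciferase reporter in which exon 7 inclusion puts luciferase in frame. Cells were seeded at 2000 cells/well, attached for 10-12 hours, then exposed to compounds for 30-36 hours at 37C before ONE-Glo luminescence.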
ELG1 genotoxic: qHTS screen for small molecules that induce genotoxicity in human embryonic kidney (HEK293T) cells expressing luciferase-tagged ELG1; Potency, µM (top dose mostly 46 µM), for inactives: at the top dose activity change, positive = activation, usual class: activators; HEK293T ELG1-luciferase reporter, luminescence, 16 h; AID 504466, 2011; 330,000 tested, 1.3% active; further: % of control where 0% means no effect; nearly all actives have a fitted effect of over 60% in size
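Quantitative HTS format in 1536-well plates. HEK293T ELG1-luciferase reporter cells receive test compound and are incubated 16 hr at 37 °C, 5% CO2; ONE-Glo added, 30 min room temperature, then luminescence read.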
* = called active by the depositor; ? = inconclusive; / = not tested or not shown; [ ] = remark or other dose. In the library only some 9.2% were active in any assay of this set; here they are far more common. The call rests on the fitted dose curve; in most records, active means well fitted curve in the direction sought with a large enough effect; inconclusive means small, poorly fitted or top-dose-only effect, or another doubt; inactive means no such curve, though single readings can be large; an effect the other way counts as inactive or inconclusive. Potency means the concentration at half of the fitted maximal effect.

SMILES	FLuc counter	NPC1 prom act	ELG1 DNA repair	Rab9 promoter act	SMN2 splice enh	ELG1 genotoxic
Cc1cccc(NC(=O)c2onc3c2CCCC3)c1C	7.6µM*	4.5µM*	?	2.8µM*	29%	?
C=C1CCN([C@H](C(=O)OCc2cccc(C)c2)C(C)C)S(=O)(=O)c2ccccc21	-1%	-3%	0%	0%	/	-4%
CCCNC(=O)c1ccc(N2CCC3(CC2)CC(c2ccccc2)=NO3)c(NC(=O)c2ccco2)c1	-2%	-2%	5.8µM*	-4%	/	-5%
O=C(COc1ccc2ccc(=O)oc2c1)Nc1cccnc1	-10%	2%	?	-5%	/	1%[9.26 µM]
O=C(CSc1nnc2scc(-c3ccc(Cl)cc3)n12)Nc1ccc(F)cc1	0%	/	/	/	-13%	/
Cc1ccc2nc3ccc(N4CCCCCCC4)nn3c(=O)c2c1	5.4µM*	?	?	?	?	10%
O=C(Nc1cccc(-c2nc3ccccc3[nH]2)c1)c1cccc(NC(=O)c2ccco2)c1	?	19%	?	1%	-90%	-23%
Nc1nn2cc(-c3ccccc3)nc2c2ccccc12	1.9µM*	?	?	3.2µM*	4.5µM*	5.2µM*
Cc1cccc(NS(=O)(=O)c2cc(C(=O)OCC(=O)Nc3cc(C)on3)ccc2C)c1	6%	-5%	5%	2%	-3%	1%
C/C(CC(=O)NC1CCCCC1)=N\NC(=O)COc1ccc(C)cc1Br	-13%	-2%	1%	18%	11%	2%
c1ccc(C2Nc3cccc4cccc(c34)N2)cc1	15µM*	?	-5%	22%	/	-3%
CCn1cc(Cl)c(C(=O)Nc2ccc(OC)c(OC)c2)n1	15µM*	26%	14%	?	-42%	-7%
COc1ccc(/C=C/C(=O)NCCCN2CCCC2)cc1	4%	1%	2%	-8%	/	0%
CN(C)c1ccc(-c2nc(N(C)Cc3ccco3)c3ccccc3n2)cc1	/	/	/	/	10µM*	/
C/C(=N\NC(=O)COc1ccccc1-c1ccccc1)c1ccccn1	-6%	-17%	?	-24%	-58%	?
COc1cc(OC)c(C(=O)O/N=C(\N)c2ccccn2)cc1OC	-4%	10%	12%	14%	/	4%
CCOC(=O)Cc1c(C)nc2c(-c3ccccc3)c(C)nn2c1C	21µM*	-2%	-18%	0%	-11%	0%
CN(CC(=O)Nc1ccc(Cl)c(C(F)(F)F)c1)C(=O)c1cn2ccccc2n1	?	-5%	0%	-1%	/	23µM*
CCOc1c(Cl)cc(C(=O)N(Cc2ccc(N(C)C)cc2)Cc2ccco2)cc1Cl	1%	/	/	/	6%	/
Cc1cc(NC(=O)NC(=O)c2ccccc2F)no1	?	?	?	3.5µM*	/	?
CCN(CC)CCCC(C)NC(=O)c1cccc(S(=O)(=O)N2CCc3ccccc32)c1 (stereo not given)	-1%	-3%	10%	3%	11%	-5%
CCN1CCCC1CNC(=O)C(=O)Nc1ccccc1OC (stereo not given)	4%	-4%	7%	-5%	-5%	2%
COc1cccc(C(=O)Nc2ccc(NC(=O)Cc3ccccc3)cc2)c1	0%	2%	2%	5%	/	13%
O=C(NN=C1CCCCCC1)c1c[nH]c2ccccc12	12µM*	0%	14%	-1%	7%	-1%
Cc1ccc2c(ccc(=S)n2C)c1	-13%	-1%	?	0%	-10%	6%
CCC(=O)Nc1cccc(NC(=S)NC(=O)c2ccccc2)c1	15µM*	2.8µM*	?	?	11µM*	16%
